In the library only some 1.2% were active in any assay of this set; here they are far more common.
BCLXL inh: Bcl-xL (human) inhibition; inhibition, % at 10.9 µM; GST-Bcl-xL / FITC-Bim BH3 peptide fluorescence polarization; hit rate 0.7% among 320,000; AID 2129;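 active means inhibition above the mean of all tested compounds plus 3 SD, cutoff set per campaign, cut at about 30% in these data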;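 further: inhibitors lower millipolarization by displacing the labeled peptide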
GLD-1 TGE inh: GLD-1-TGE RNA interaction inhibition (C. elegans). Q17339. purified GLD-1 + fluorescein TGE RNA, fluorescence polarization. inhibition, % at 5.96 µM. hit rate 0.44% among 320,000;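 active means percent inhibition above a per-plate cutoff, the plate mean of test compounds plus 3 SD, cut at about 30% in these data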
LANA DNA inh: inhibitors of KSHV LANA C-terminal domain DNA binding | inhibition, % at 9 µM | hit rate 0.078% among 340,000 | MBP-C-LANA/FAM-LBS DNA binding, fluorescence polarization;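 active means highest replicate inhibition at or above 60% at 9 µM, even if other replicates fall short; inactive means all replicates below 60% inhibition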
E coli Lon inh: inhibitors of E. coli Lon protease. P0A9M0. hit rate 0.42% among 360,000. purified E. coli Lon protease, fluorescence polarization. inhibition, % at 7.94 µM; in the data active means inhibition above about 13%, passing the limit was not always enough
MEX-5 binding: C. elegans MEX-5 TCR-2 RNA binding activity | Q9XUB2 | MEX-5/FITC-TCR2 RNA binding, fluorescence polarization; hits give low values | activity score (negative = inhibition of binding), % at 10 µM | hit rate 0.38% among 300,000;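 active means inhibition past about -25% in most replicates, and total fluorescence under double the plate's negative control median, limit read from the data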
Keap1 Nrf2 FP: inhibitors of human Keap1-Nrf2 protein-protein interaction. Q14145. Keap1 Kelch-Nrf2 peptide fluorescence polarization, 1536-well. inhibition, % at 9.4 µM. hit rate 0.15% among 340,000; in the data active means inhibition above about 12%;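 further: human Keap1 Kelch domain with fluorescein labeled Nrf2 9mer peptide probe; higher means more block of Keap1 binding to Nrf2 peptide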
Target sequence (Q14145 whole entry, looked up, the tested form may be a part): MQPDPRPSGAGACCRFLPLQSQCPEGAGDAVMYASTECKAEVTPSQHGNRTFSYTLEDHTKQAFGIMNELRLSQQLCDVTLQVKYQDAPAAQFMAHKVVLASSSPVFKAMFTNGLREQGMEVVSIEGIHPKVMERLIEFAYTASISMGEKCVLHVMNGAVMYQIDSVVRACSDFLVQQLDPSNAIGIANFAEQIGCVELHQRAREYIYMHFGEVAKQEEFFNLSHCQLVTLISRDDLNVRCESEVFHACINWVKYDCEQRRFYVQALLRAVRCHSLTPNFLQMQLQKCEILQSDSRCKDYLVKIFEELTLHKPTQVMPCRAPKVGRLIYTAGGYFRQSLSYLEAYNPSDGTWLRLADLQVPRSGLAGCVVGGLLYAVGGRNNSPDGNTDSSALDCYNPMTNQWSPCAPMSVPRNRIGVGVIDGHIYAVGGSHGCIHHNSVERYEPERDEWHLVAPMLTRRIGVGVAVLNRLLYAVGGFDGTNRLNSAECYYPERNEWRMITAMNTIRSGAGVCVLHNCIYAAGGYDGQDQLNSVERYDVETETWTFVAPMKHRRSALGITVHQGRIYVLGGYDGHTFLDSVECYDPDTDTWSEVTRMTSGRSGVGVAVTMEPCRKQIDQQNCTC
eLon confirm: E. coli Lon inhibition confirmation; inhibition, % at 7.94 µM; AID 602230; hit rate 31% among 1,400; shares compounds with E coli Lon inh; purified E. coli Lon, fluorescence polarization; in the data active means inhibition above about 16%
Each line names hits and unclear results; the compound was inactive in the other large screens (follow-up assays come after a bar, where shown).

CC(=O)Nc1cc(Cl)ccc1OS(=O)(=O)c1ccc(C)cc1	E coli Lon inh 45 | eLon confirm inactive
CCOC(=O)c1c2c3c(c(Cl)ccc3[nH]c1=O)C(=O)c1ccccc1-2	E coli Lon inh 17 (no result: BCLXL inh, GLD-1 TGE inh) | eLon confirm 38
O=C(O)C(=O)/C(=C\c1ccccc1)c1ccc2ccccc2n1	none
O=C(CCc1nc(-c2ccccc2)no1)NCc1ccccc1CN1CCOCC1	none (no result: MEX-5 binding)
N#Cc1cccc(NC(=O)c2cc(C3CCCCN3C(=O)c3cccs3)on2)c1 (stereo not given)	E coli Lon inh 15 (no result: BCLXL inh, GLD-1 TGE inh, LANA DNA inh, MEX-5 binding, Keap1 Nrf2 FP) | eLon confirm inactive
COc1ccc(/C=C/C(=O)N2CCN(c3ccccn3)CC2)c(OC)c1OC	E coli Lon inh 62 | eLon confirm inactive
CCN(CC)S(=O)(=O)c1ccc(N2CCOCC2)c(NC(=O)c2cc3ccccc3o2)c1	E coli Lon inh 30 (no result: BCLXL inh, GLD-1 TGE inh, LANA DNA inh, MEX-5 binding, Keap1 Nrf2 FP) | eLon confirm inactive
COc1ccccc1C(=O)NCCn1ccc2ccccc21	E coli Lon inh 16 | eLon confirm inactive
CCOc1ccc(N2C(=O)CC(NCC3CCCO3)C2=O)cc1 (stereo not given)	E coli Lon inh 15.8 | eLon confirm inactive
O=C(NCCS(=O)(=O)N1CCN(c2ccccc2F)CC1)C1CC(=O)N(c2ccc(F)cc2)C1 (stereo not given)	E coli Lon inh 75 | eLon confirm inactive
CC(=O)Nc1ccc(OS(=O)(=O)c2ccc(Cl)cc2)cc1	none
Cc1cccc(C)c1-n1nnnc1C1c2ccccc2C(=O)N1C1CC1 (stereo not given)	none (no result: BCLXL inh, GLD-1 TGE inh, LANA DNA inh, MEX-5 binding, Keap1 Nrf2 FP)
COc1cc(-c2cc(NC(C)=O)c3ncc(-c4ccc(F)cc4)n3c2)cc(OC)c1OC	none (no result: BCLXL inh, GLD-1 TGE inh, LANA DNA inh, MEX-5 binding, Keap1 Nrf2 FP)
CN1CCc2cc3c(c4c2[C@H]1[C@H](O)c1ccccc1-4)OCO3	BCLXL inh 111, GLD-1 TGE inh 48, E coli Lon inh 59, MEX-5 binding -84 | eLon confirm 27
COc1ccccc1C1CC(=O)NC(SCC(=O)Nc2ccccc2)=C1C#N (stereo not given)	none
Brc1ccc(-c2cnnc(N3CCCC3)n2)cc1	E coli Lon inh 22 | eLon confirm inactive
Cc1ccc2c(c1)c(C)c(C)n2CC(O)Cn1nc(C)c(Br)c1C (stereo not given)	E coli Lon inh 15 | eLon confirm 23
O=C(c1ccccc1)c1c2c(cc3sc4ccccc4[n+]13)-c1cccc3cccc-2c13	BCLXL inh 95, GLD-1 TGE inh 55, E coli Lon inh active (no result: MEX-5 binding) | eLon confirm active
CCOc1nc(N2CCCCC2)nc(-n2cc(-c3ccccc3)nn2)n1	E coli Lon inh 16 | eLon confirm inactive
CCN(Cc1nc2ccccc2c(=O)[nH]1)C(=O)COc1ccccc1-c1ccccc1	none (no result: MEX-5 binding)
Cc1nc2cc(C)c(C)cc2s1	none
O=C(c1cc(COc2ccc(F)cc2F)on1)N1C[C@H]2CC[C@H]1C2	E coli Lon inh 24 | eLon confirm inactive
COc1ccc2[nH]cc(CCNC(=O)/C=C/[C@H]3O[C@@H](n4cc(C)c(=O)[nH]c4=O)C[C@@H]3O)c2c1	none (no result: BCLXL inh, GLD-1 TGE inh, LANA DNA inh, MEX-5 binding, Keap1 Nrf2 FP)
COC(=O)c1cc(NS(=O)(=O)c2cccs2)cc(NS(=O)(=O)c2cccs2)c1	E coli Lon inh 125 (no result: BCLXL inh, GLD-1 TGE inh, MEX-5 binding) | eLon confirm inactive
CCOC(=O)c1cnc2c(C)cccc2c1NCc1ccco1	none
COC1=C/C(=C/c2c(N)n3nc(CC(=O)N4CCCC4)sc3nc2=O)C=CC1=O	none
O=S(=O)(Nc1ncccn1)c1ccc(NC(=S)Nc2ccc(Cl)cc2)cc1	none
CC(=O)c1ccc2c(c1)C1C=CCC1C(c1ccncc1)N2 (stereo not given)	none
COc1ccc(Cl)cc1N(CC(=O)N1CCCCCC1)S(C)(=O)=O	none
CCN(CC)S(=O)(=O)c1ccc(NC(=O)CC(NC(C)=O)c2ccccc2)cc1 (stereo not given)	E coli Lon inh 17 | eLon confirm inactive
C#CCNC(=O)C1=C[C@@H](c2coc3ccccc3c2=O)C[C@@H](OCCCCO)O1	E coli Lon inh 19 | eLon confirm 29
COc1ccc(/C=C/C(=O)N2CCN(c3ccccn3)CC2)c2ccccc12	none
Nc1nc(C2C(=O)CCCC2=O)cs1	E coli Lon inh 30.3 | eLon confirm inactive
CC(=O)OCC(=O)Nc1ccc(C(C)=O)cc1	E coli Lon inh 28.5 | eLon confirm inactive
CCCCC1=CC2=C(c3ccco3)C(=O)C(C)(OC(=O)c3ccc(OC)cc3)C(=O)C2=CN1CC(C)C (stereo not given)	none
CCOC(=O)N1CCC(NC(=O)Cn2c3c(c(-c4ccccc4Cl)cc2=O)CCC3)CC1	E coli Lon inh 20 | eLon confirm inactive
CCCCC(=O)NC(=S)NNS(=O)(=O)c1ccccc1	E coli Lon inh 20.1 | eLon confirm inactive
COc1cc(NC(=O)c2ccc3c(c2)OCCO3)ccc1NC(=O)c1ccccc1Cl	none
Oc1c(Br)cc(/C=N/n2c(-c3ccccc3)n[nH]c2=S)cc1Br	none (no result: BCLXL inh, GLD-1 TGE inh)
N#Cc1c(NCc2ccccc2)ccnc1NCc1cccnc1	E coli Lon inh 17 | eLon confirm inactive
COc1ccc2nc(N=Nc3ccc(N(C)C)cc3)sc2c1	none (no result: BCLXL inh, GLD-1 TGE inh, MEX-5 binding)
CCSc1nnc(Cc2cc(=O)[nH]c(=O)[nH]2)n1-c1ccc(F)cc1	none
COc1ccc([N+](=O)[O-])cc1NS(=O)(=O)c1cc(C(=O)N2CCN(C)CC2)ccc1OC	none (no result: MEX-5 binding)
CCCN1CCN(S(=O)(=O)c2cn(C)nc2C)CC1	BCLXL inh 66.2, E coli Lon inh 21.9 | eLon confirm inactive
CCOc1ccc(NC(=O)C(c2ccccn2)N(C(=O)CCl)c2ccc(OC)cc2)cc1 (stereo not given)	none
COc1cc(C(=O)OCC(=O)N2CCOCC2)c([N+](=O)[O-])cc1OC	E coli Lon inh 18.2 | eLon confirm inactive
CCN(CC(=O)NCc1ccc(F)cc1)C(=O)/C=C/c1ccc(S(=O)(=O)N(CC)CC)cc1	none
CC(NC(=O)c1ccccc1Cl)c1nnc(SCC(=O)Nc2ccc(C(=O)O)cc2)n1C (stereo not given)	E coli Lon inh 29 | eLon confirm inactive
COc1ccc(OCC(=O)N2CCN(S(=O)(=O)c3ccc4c(c3)OCCO4)CC2)cc1	none (no result: BCLXL inh, GLD-1 TGE inh, LANA DNA inh, MEX-5 binding, Keap1 Nrf2 FP)
Cc1ccc(C2(SCC(N)C(=O)O)c3ccccc3-c3ccccc32)cc1 (stereo not given)	none (no result: BCLXL inh, GLD-1 TGE inh, MEX-5 binding)
O=C1c2cccc3cc([N+](=O)[O-])cc(c23)C(=O)N1CCN1CCCC1	E coli Lon inh 87 (no result: BCLXL inh, GLD-1 TGE inh) | eLon confirm 47
CC(C)CCN(C(=O)c1ccccn1)c1c(N)n(Cc2ccccc2)c(=O)[nH]c1=O	none (no result: BCLXL inh, MEX-5 binding)
